Laboratory results taken from PubChem BioAssay (Tox21).
Inconclusive results are not listed. Active and inactive are the calls of the source. Calls follow the shape of the dose curve; as a rule, active = well fitted cell-killing curve with a large enough effect in the repeat runs; inconclusive = weak or mixed curves, or effect the other way; inactive = no such curve, though single readings can be large or run the other way.

Test: qHTS assay for identifying genotoxic compounds that show differential cytotoxicity against isogenic chicken DT40 cell lines with known DNA damage response pathways - wild type cell line (AID 743012); also: nearly all actives have a fitted effect of over 60% in size
Details: DT40 wild type chicken cells viability, CellTiter-Glo, 40 h; series mostly up to 68.4 µM; activity change, negative = cytotoxicity: at the top concentration
In short: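 Wild type DT40, 300 cells/well, ~0.5 h settle at 37 C/5% CO2; compounds in DMSO added by pintool; 40 h at 37 C/5% CO2; CellTiter-Glo, 30 min RT; luminescence.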
% is scaled to controls: 0 for no effect and ±100 for the full control effect; potency is read from the fitted curve at half-maximal effect.

SMILES | activity change, negative = cytotoxicity | Potency
CC[C@H](C)[C@@H](C(=O)O)n1sc2ccccc2c1=O | -1.9% (inactive) | –
O=S1(=O)N=C(O)c2ccccc21 | 1.38% (inactive) | –
O=C(O)/C=C/c1cnc[nH]1 | 6.6% (inactive) | –
SC1CCCC1 | 7.53% (inactive) | –
NC1CCN(c2nc3c(cc2F)c(=O)c(C(=O)O)cn3-c2ccc(F)cc2F)C1 (centres undefined) | – | 10.6 µM (active)
CN(C)C/C=C(/c1ccc(Br)cc1)c1cccnc1 | – | 29.8 µM (active)
CN1CCC[C@@H]1c1cccnc1 | 6.46% (inactive) | –
NC(N)=N/N=C/c1c(Cl)cccc1Cl | – | 11.9 µM (active)
CN(C)CCCOc1nn(Cc2ccccc2)c2ccccc12 | – | 12.7 µM (active)
Cc1ccc(C(N)=O)cc1N | 19.6% (inactive) | –
CCCCCc1ccc(N)cc1 | -20.7% (inactive) | –
O=[N+]([O-])c1cc[n+]([O-])cc1 | – | 15.4 µM (active)
C[C@H](CCC(=O)O)[C@H]1CC[C@H]2[C@@H]3[C@H](O)C[C@@H]4C[C@H](O)CC[C@]4(C)[C@H]3CC[C@]12C | – | inactive
CCCCOC(=O)/C=C\C(=O)OCCCC | 13.7% [at 95 µM] (inactive) | –
Cc1cccc(C(C)(C)C)c1O | 0.567% (inactive) | –
O=C1c2cccc(O)c2C(=O)c2c(O)cc(CO)cc21 | -2.59% (inactive) | –
CCCCCC(CO)CCC (centres undefined) | 8.79% (inactive) | –
CC(C)(C)c1cc(O)c(C(C)(C)C)cc1O | – | 12.2 µM (active)
Cc1ccc(C)o1 | 33.6% [at 95 µM] (inactive) | –
CC(=O)O[C@@H]1C(=O)O[C@@H]2[C@H]1OC(=O)[C@@H]2OC(C)=O | – | 26.6 µM (active)
NC[C@H]1O[C@H](O[C@H]2[C@H](O)[C@@H](O[C@H]3O[C@H](CO)[C@@H](O)[C@H](N)[C@H]3O)[C@H](N)C[C@@H]2N)[C@H](O)[C@@H](O)[C@@H]1O | – | inactive
Cc1cc(CC(=O)O)c(C)n1-c1ccc(Cl)cc1 | – | 26.6 µM (active)
CCCCC(CC)(CO)CO | -17.1% (inactive) | –
Cc1c(Cn2ccnc2)c2ccccc2n1CCC(=O)O | 14.9% (inactive) | –
O=C(O)Cn1c(C(=O)Nc2nc(-c3ccccc3Cl)cs2)cc2ccccc21 | 4.52% (inactive) | –
Nc1cnn([C@@H]2O[C@H](CO)[C@@H](O)[C@H]2O)c(=O)n1 | – | 27.3 µM (active)
CC1(C)CCC(C)(C)c2cc(NC(=O)c3ccc(C(=O)O)cc3)ccc21 | – | 26.6 µM (active)
CCCCOCCOCCOCCOCCO | -24% (inactive) | –
O=[N+]([O-])c1cccc(Cl)c1Cl | 10% (inactive) | –
